The source of these data is PubChem BioAssay.

Experiment [1] can be described thus: modifiers of HSF1 nuclear foci, imaging, Selleck Cancer Library (AID 1347162; in the data active means plate-normalised HSF1 focus index below about 0.46). As to conditions: human cells, at 10 µM; SSMD: measured here: HSF1 foci SSMD mean; cell count: measured here: cell number; plate-normalised HSF1 focus index: stronger effect = lower value.
A short description of experiment [2]: phospholipid biosynthesis inhibitors in animal cells, primary screen, cell-based, LOPAC library, screen 4 (AID 1347384). As to conditions: phospholipid biosynthesis inhibition screen, at 10 µM.
Experiment [3] is described as follows: liver-stage malaria parasite growth inhibition, primary screen, cell-based, HepG2, luciferase luminescence, HepG2 viability (AID 624349; in the data active means parasite load remaining mostly below about 12%, no sharp cut-off; inactive means mostly above about 10%;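 further: 100% = mean of DMSO negative control wells on the same plate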). To be noted: P. berghei liver stage in HepG2, luciferase luminescence, concentration not given here; parasite load remaining: stronger effect = lower value; viability: measured here: HepG2 viability without parasites.
The nature of experiment [4]: circadian clock period modulators, cell-based, LOPAC library, luminescence reporter (AID 2774).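 Further: values are relative to mean of DMSO wells on each plate.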 To be noted: circadian reporter cells, at 7 µM, actives lie on both sides.
For experiment [5], the target named is Mitogen-activated protein kinase 7 (Homo sapiens) (UniProt Q13164). Nature of the experiment: ERK5 transactivation activators in reporter cells, primary screen, cell-based, HTS (AID 1508626;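 active means luciferase signal above three times the same-plate solvent-only control wells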;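 further: luciferase driven by Gal4-ERK5 fusion binding five Gal4 sites before minimal TATA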). As to conditions: HeLa Gal4-ERK5 transactivation, 18 h, at 5 µM, stronger effect = higher value.
Experiment [6] can be described thus: survival rescue of mitochondrial mutant cells in low glucose, primary screen, MELAS cybrids, Rieske KO mouse fibroblasts, CellTiter-Glo (AID 1508586;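 active means mean z-score across replicates of 1.96 or higher in either the MELAS or the Rieske mutant cell line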;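 further: z relative to plate mean and SD of compound and empty wells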). In general terms: ATP-based viability assays read luminescence as a measure of living cells.
A short description of experiment [7]: viability rescue of complex I mutant cybrids, primary screen, cell-based, galactose medium, ATP luminescence (AID 1645843;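 active means z-score of at least 1.8 in each of two replicates, scored against plate mean and spread of sample wells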;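 further: positive z means more ATP and so rescue of galactose-driven cybrid death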). To be noted: complex I mutant cybrid cells, 72 h, stronger effect = higher value.
Where [8] appears, read: MELAS cybrid survival, CellTiter-Glo 48 h, stronger effect = higher value.
The mark [9] stands for this setting: Rieske KO mouse fibroblast survival, CellTiter-Glo 72 h.

The source made the active and inactive calls. Unless noted, how the calls were made is not given here.

Sequence of Mitogen-activated protein kinase 7 (Homo sapiens) (Q13164 whole entry, looked up, the tested form may be a part): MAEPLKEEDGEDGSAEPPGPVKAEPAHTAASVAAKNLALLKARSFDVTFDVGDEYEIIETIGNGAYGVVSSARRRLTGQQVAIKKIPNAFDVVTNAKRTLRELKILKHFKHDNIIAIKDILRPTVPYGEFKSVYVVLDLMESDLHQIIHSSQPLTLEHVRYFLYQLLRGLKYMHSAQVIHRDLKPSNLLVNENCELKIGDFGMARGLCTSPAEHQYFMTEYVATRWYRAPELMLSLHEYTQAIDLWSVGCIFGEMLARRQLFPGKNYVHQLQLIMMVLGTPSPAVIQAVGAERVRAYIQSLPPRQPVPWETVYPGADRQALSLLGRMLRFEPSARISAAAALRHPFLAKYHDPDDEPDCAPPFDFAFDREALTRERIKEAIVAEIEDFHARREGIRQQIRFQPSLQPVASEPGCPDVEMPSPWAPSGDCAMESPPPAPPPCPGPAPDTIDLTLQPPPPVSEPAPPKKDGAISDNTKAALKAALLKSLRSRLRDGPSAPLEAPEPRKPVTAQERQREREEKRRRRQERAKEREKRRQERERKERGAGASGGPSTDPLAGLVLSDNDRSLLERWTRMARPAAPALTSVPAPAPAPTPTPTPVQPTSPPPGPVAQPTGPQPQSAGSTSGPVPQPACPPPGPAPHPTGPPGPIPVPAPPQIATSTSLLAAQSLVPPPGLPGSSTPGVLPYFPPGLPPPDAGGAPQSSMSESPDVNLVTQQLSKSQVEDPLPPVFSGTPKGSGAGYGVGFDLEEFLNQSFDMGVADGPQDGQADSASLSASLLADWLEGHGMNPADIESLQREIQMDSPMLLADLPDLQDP

Regarding `COc1ccc(Cc2nn3c([C@@H](CCCc4ccccc4)[C@@H](C)O)nc(C)c3c(=O)[nH]2)cc1OC`, in experiment [1], the SSMD is 2.11, the cell count came to 7160 and the plate-normalised HSF1 focus index is 1.12 (inactive).

In the case of `Nc1cc2c(ncn2CCOCP(=O)(O)O)c(=O)[nH]1`, the compound was called inactive in experiment [2].

Take `COCCNC(=O)COc1ccc(OCCNC[C@H](O)COc2ccccc2)cc1`: the compound was classed as inactive in experiment [2].

`Cc1nc(C#Cc2cccnc2)cs1`: in experiment [2], the compound was classed as inactive.

As to `CCN(CC)c1ncnc2c1ncn2[C@@H]1O[C@H](COP(=O)(O)OP(=O)(O)C(Br)(Br)P(=O)(O)O)[C@@H](O)[C@H]1O`, in experiment [2], the call was inactive.

With `NC(=O)c1cc[n+](CC2=C(C(=O)O)N3C(=O)[C@@H](NC(=O)[C@@H](c4ccccc4)S(=O)(=O)O)[C@H]3SC2)cc1`, the call in experiment [2] was inactive.

Regarding `c1ccc(-c2cnn3cc(-c4ccc(OCCN5CCOCC5)cc4)cnc23)cc1`, in experiment [2], the compound was called inactive.

On to `N=c1ccn2c(n1)OC1C(O)[C@@H](CO)O[C@H]12` (some centres undefined), for which, in experiment [2], the result was inactive.

As usually defined, the viability is the share of living cells, or the viability signal relative to a control. Turning to `N#C/C(=C1/Nc2ccccc2S1)c1ccnc(NCCc2cccnc2)n1`, in experiment [3], the parasite load remaining was 18.8% (inactive) and the viability amounted to 85.6%. In experiment [1], the SSMD turned out to be 2.72, the cell count is 6770 and the plate-normalised HSF1 focus index is 1.16 (inactive).

On to `COC(=O)c1ccc(O)c(NC(=O)COc2ccc(C34CC5CC(CC(C5)C3)C4)cc2)c1`, for which, in experiment [1], the SSMD is -6.52, the cell count came out at 7200 and the plate-normalised HSF1 focus index is 0.766 (inactive).

Turning to `O=CN(O)CCCP(=O)(O)O`, the compound was classed as inactive in experiment [2].

As to `C[N+](C)(C)CCOP(=O)(O)OP(=O)(O)OC[C@H]1O[C@@H](n2ccc(N)nc2=O)C(O)[C@H]1O` (some centres undefined), the compound was classed as inactive in experiment [2].

As for `Cc1cc(Nc2ncc3cc(-c4c(Cl)cccc4Cl)c(=O)n(C)c3n2)ccc1F`, in experiment [2], the call was inactive.

Consider `C[C@H](CSC(=O)c1ccccc1)C(=O)N1C[C@@H](Sc2ccccc2)CC1C(=O)O` (some centres undefined), for which the compound was classed as inactive in experiment [2].

As to `CCOC(=O)C1=C(O)C(=O)N(c2ccccc2)C1`, in experiment [1], the SSMD is 2.7, the cell count was 7070 and the plate-normalised HSF1 focus index was 1.16 (inactive).

`O=C(Nc1cc(C(F)(F)F)cc(C(F)(F)F)c1)Nc1c(Br)cc(Br)cc1-c1nn[nH]n1`: in experiment [2], the result was inactive.

Regarding `CC(C)CC(NP(=O)(O)O[C@@H]1O[C@@H](C)[C@H](O)[C@@H](O)[C@H]1O)C(=O)NC(Cc1c[nH]c2ccccc12)C(=O)O` (some centres undefined), the result in experiment [2] was inactive.

With `CO[C@H]1/C=C\C=C(/C)C(=O)NC2=CC(=O)C(NCCN(C)C)=C(C[C@@H](C)C[C@H](OC)[C@H](O)[C@@H](C)/C=C(\C)[C@@H]1OC(N)=O)C2=O`, in experiment [1], the SSMD amounted to 3.16, the cell count turned out to be 7300 and the plate-normalised HSF1 focus index was 1.12 (inactive).

As for `N#CC(=C(\N)Sc1ccccc1N)/C(C#N)=C(/N)Sc1ccccc1N`, the period change in experiment [4] was -0.02 h (inactive).

Regarding `C/C=C/C1=C(C(=O)O)N2C(=O)[C@@H](NC(=O)[C@H](N)c3ccc(O)cc3)[C@H]2SC1`, the luciferase signal in experiment [5] was 48 AU (inactive).

As to `Cc1ccc(S(=O)(=O)N2CCN3C(=O)[C@H](Cc4ccc(Cl)cc4)NC(=O)[C@H]3C2)cc1`, the figures for the z-score in experiment [6] (setting [8]), in experiment [6] (setting [9]) and in experiment [7] were 1.43 (inactive), -0.392 and -0.845 (inactive), respectively.

For the compound `Cc1cc(-c2cc3c(n(Cc4cccnc4)c2=O)CCN(C(=O)c2n[nH]c4c2CCC4)C3)ccc1F`, the z-score is -0.505 in experiment [6] (setting [8]), 4.42 in experiment [6] (setting [9]) and -1.53 (inactive) in experiment [7].

As for `Cc1ccc(C(C)CCN2CCc3c(c(C(=O)N4CCC(O)CC4)nn3CCc3ccccc3)C2)o1` (centres undefined), the z-score in experiment [6] (setting [8]) is -0.676 (inactive); in experiment [6] (setting [9]), -0.539; in experiment [7] it was 0.6 (inactive).

Turning to `COc1ccc(C(=O)N2CCN3C(=O)[C@H](COCc4ccccc4)NC(=O)[C@H]3C2)cc1`, the figures for the z-score in experiment [6] (setting [8]), in experiment [6] (setting [9]) and in experiment [7] were 1.06 (inactive), -0.655 and -0.43 (inactive), respectively.
